Sampled rows, rich in hits. Any-hit rate of the full collection: about 6.5%.
HCMV inh – human cytomegalovirus inhibition; activity change, negative = inhibition, % at 57.5 µM; HFF cells, HCMV-luciferase reporter, 72 h; hits give low values; hit rate 4.5% among 410,000; in the data active = activity change below about -60%; inconclusive = no clear call, values can overlap the other calls; inactive = above about -39%
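Luciferase read-out from HCMV-luciferase-infected HFFs (MOI 1 PFU/cell) 72 h post infection at 37C; compounds added after 16 h cell attachment; activity normalized between buffer-only basal and Salinomycin (10uM) inhibitor controls.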
VACV Venus inh – inhibitors of vaccinia virus (Venus reporter); Vaccinia virus Venus reporter expression, fluorescence; Potency, µM (highest dose often 36.5 µM), without a hit: at the highest dose activity change, negative = inhibition, most hits filed as inhibitors; hit rate 0.46% among 330,000; calls by dose curve; tested in A549 cells; note: potency is the fitted concentration of half-maximal effect; nearly all actives have a fitted effect of over 30% in size
FMDV antiviral – antivirals against foot and mouth disease virus. FMDV antiviral cell-based qHTS. Potency, µM (series often up to 57.9 µM), without a hit: at the top dose activity change, negative = inhibition, actives largely listed as inhibitors. hit rate 1.2% among 410,000; calls by dose curve; tested in HEK293T cells; note: read-out not given here; potency is the fitted concentration of half-maximal effect; nearly all actives have a fitted effect of over 45% in size
Vaccinia mCherry – vaccinia inhibition (mCherry reporter); Vaccinia virus mCherry reporter infection, fluorescence; Potency, µM (top dose mostly 36.5 µM), for inactives: at the top dose activity change, negative = inhibition, most hits filed as inhibitors; hit rate 0.63% among 310,000; AID 720579; calls by dose curve; tested in A549 cells; note: potency is the fitted concentration of half-maximal effect; nearly all actives have a fitted effect of over 35% in size
LASV entry inh – blocks Lassa virus binding to or entry into cells; Lassa virus pseudotype entry inhibition, cell reporter; Potency, µM (top dose mostly 37.9 µM), without a hit: top-dose activity change, negative = inhibition, usual class: inhibitors; hit rate 1.2% among 300,000; AID 540256; calls by dose curve; tested in HEK293 cells; note: potency is the fitted concentration of half-maximal effect; nearly all actives have a fitted effect of over 50% in size
Marburg entry inh – blocks Marburg virus binding to or entry into cells; Marburg virus pseudotyped entry inhibition, cell reporter; Potency, µM (doses to about 37.8 µM), inactives show at the highest dose activity change, negative = inhibition, hits mostly inhibitors; hit rate 1.8% among 300,000; AID 540276; calls by dose curve; tested in HEK293 cells; note: potency is the fitted concentration of half-maximal effect
* hit, by the source's call; i = inactive; u = inconclusive; x = not tested or not shown; ! = a repeat was not active; [ ] = remark or other dose. % is set by controls: 0 for no effect and ±100 for the full control effect.

SMILES | HCMV inh | VACV Venus inh | FMDV antiviral | Vaccinia mCherry | LASV entry inh | Marburg entry inh
COc1ccccc1C(=O)Nc1ccnn1C1CCN(C(=O)c2cnsn2)CC1 | -103* | -2% | 40% | -4% | u | -11%
Cc1cc(/C=N/n2cnnc2)c(C)n1-c1ccc(OCc2ccc(F)cc2)cc1 | -86* | -25% | x | -29% | u | u
COC(=O)C[C@H]1c2ccccc2[C@@H]2C(=C[C@@H](C)[C@H]3C(=O)NC(=O)[C@H]32)N1C(=O)OC | x | x | x | x | x | 3%[14.2 µM]
COc1cc(-c2ccc(C(F)(F)F)cn2)cc2c1OCCN(S(=O)(=O)C[C@]13CC[C@H](CC1=O)C3(C)C)C2 | x | 0% | 6% | -6% | x | x
O=C(NC(c1ccc(-c2ccccc2)cc1)c1cnccn1)C1CCN(Cc2ccc(Cl)c(Cl)c2)CC1 (centres undefined) | 18 | -20% | -10% | 4% | x | x
COc1ccccc1C(=O)Nc1ccnn1C1CCN(C(=O)c2ccoc2C)CC1 | -63* | -18% | 6% | -9% | 9%[46.1 µM] | -4%[46.1 µM]
N#Cc1cn(C2OC(CO)C(O)C2O)c2ncnc(N)c12 (centres undefined) | -100* | u | 14% | u | 0.63µM* | u
COc1ccc(S(=O)(=O)N2CCC(O)(c3ccc(Cl)cc3)CC2)cc1OC | -73* | -12% | u | i | u | u
COCC(=O)n1nc(NCc2ccc(OC)cc2)nc1NCc1ccc(OC)cc1 | 10 | -13% | -13% | -20% | 6% | u
COC(=O)COc1ccc(C2Nc3c(Cl)ccc(C(=O)O)c3C3C=CCC32)cc1 (centres undefined) | -75* | 7% | 8% | 2% | -4% | 8%[46.1 µM]
CN(C)CCNc1ccc2ncn3c4ccc(O)cc4c(=O)c1c23 | -93* | 1.1µM* | u | 0.79µM* | u | u
O=C(c1ccc(F)cc1)C1CCN(CCn2c(=O)[nH]c3ccccc3c2=O)CC1 | -39 | -19% | -14% | -1% | 0% | 11µM*
CN(C(=O)c1ccc(NC(=O)Cc2cccc(NC(=O)C3CCCN(C(=O)CCc4ccccc4)C3)c2)cc1)C1CCCC1 (centres undefined) | -5 | u | 0% | -28% | x | x
O=C(COC(=O)c1ccc(F)c([N+](=O)[O-])c1)NC(=O)NCc1ccccc1 | -12 | -18% | 32µM* | -2% | u | u
CCOCCCn1c(=N)c(C(=O)NCC2CCCO2)cc2c(=O)n3cccc(C)c3nc21 (centres undefined) | -67* | 10% | -22% | 11% | 7%[46.1 µM] | u
COCCCn1c(=N)c(C(=O)NCC2CCCO2)cc2c(=O)n3cccc(C)c3nc21 (centres undefined) | -27 | 1% | -25% | -15% | 0% | u
CCn1nc(C)c(C(=O)Nc2cc(Oc3ccc(Cl)cc3)cc([N+](=O)[O-])c2)c1C | -20 | -27% | -11% | -17% | -18% | u
COc1cccc(/C=C/C(=O)OCC(=O)Nc2cccc(S(=O)(=O)NC3=NCCCCC3)c2)c1 | 0 | x | -17% | x | x | x
CC(C)(C)NCC(O)c1ccc(O)c(CO)c1 (centres undefined) | x | -13% | 5% | -26% | u | u
CC(=O)N1CCCN(C(=O)c2ccc3nc(Cc4ccccc4F)oc3c2)CC1 | 6 | -10% | 7% | i | 4% | 0%
CCc1ccc(C(=O)Nn2c(C)nc3ccccc3c2=O)cc1 | 85 | x | 4% | x | x | x
O=C1N[C@@H](Cc2ccccc2)C(=O)N2[C@@H]3N(S(=O)(=O)c4ccccc4)c4ccccc4[C@]3(Br)C[C@@H]12 | -28 | u | 0% | u | x | x
O=C(Cn1nc(CNc2ccc(Br)cc2)[n+]2c1CCCCC2)c1ccc([N+](=O)[O-])cc1 | -92* | -15% | -12% | -19% | -2% | -18%
Cc1cc(C)n(Cc2ccc(NC(=O)c3ccc(COc4ccccc4Br)cc3)cc2)n1 | -90* | x | 13µM* | x | u | u
O=C(c1ccc(COc2ccccc2Cl)o1)N1CCN(Cc2ccc3c(c2)OCO3)CC1 | 1 | -16% | 35µM*! | i | u | u
CSc1ccc(/C=C/C(=O)c2c(O)cc(C)oc2=O)cc1 | -80* | 34% | -30% | 17% | -27%[46.1 µM] | 8%[46.1 µM]
CC(C)(C)c1cc(CCC(=O)NN)cc(C(C)(C)C)c1O | -12 | -12% | -13% | 2% | u | -5%[46.1 µM]
COc1ccc(CC(=O)NN2C(=O)c3ccccc3C2=O)cc1 | 22 | -13% | 6% | -20% | 1% | 2%
CCN=c1scc(-c2ccc3c(c2)NC(=O)CO3)n1N=C1CCCC1 | -77* | u | u | u | u | 4µM*
Cc1ccc(/C=N/NC(=O)c2cc(C)oc2C)cc1 | u | -18% | 17% | -27% | u | 10µM*
